Experimental data as given in PubChem BioAssay.
Values joined by “and” are separate entries in the source; they are usually repeats but may differ in a detail not shown here. Equal values may be shown once. Records with an inconclusive call do not appear. Active and inactive are the calls of the source.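 How the source made its calls, unless noted: active means compounds whose cell count with miR-34 switched on is under 0.7 times the count with it off; inactive means the rest.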

Experiments:
[1] = circadian clock period modulators, cell-based, LOPAC library, luminescence reporter (AID 2774; call rule not given here;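 further: values are relative to mean of DMSO wells on each plate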); conditions: circadian reporter cells, at 7 µM, actives lie on both sides
[2] = tested on: Hepatitis C virus NS3 helicase; assay: HCV NS3 helicase inhibitors, primary screen, biochemical, fluorescence polarization, LOPAC1280 library (AID 687035; in the data active means inhibition above about 37%); conditions: Purified HCV NS3 helicase, Cy5-dT15 ssDNA binding fluorescence polarization; stronger effect = higher value; concentration not given here
[3] = Cy5 fluorescence quenching or enhancement artefacts, artefact control for HCV NS3 helicase inhibitor project, biochemical, LOPAC1280 (AID 687037; call rule not given here); conditions: Cy5-DNA-NS3h complex fluorescence interference counterscreen
[4] = molecular target: 6-phosphogluconate dehydrogenase, decarboxylating (Homo sapiens) (UniProt P52209); assay: 6PGD enzyme inhibitors, primary screen, biochemical, human, recombinant enzyme, NADPH absorbance (AID 1159550;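 active means at least 20% inhibition of 6-phosphogluconate dehydrogenase activity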); conditions: recombinant 6PGD, NADPH absorbance 341 nm; at 10 µM; stronger effect = higher value
Sequence of 6-phosphogluconate dehydrogenase, decarboxylating (Homo sapiens) (P52209 whole entry, looked up): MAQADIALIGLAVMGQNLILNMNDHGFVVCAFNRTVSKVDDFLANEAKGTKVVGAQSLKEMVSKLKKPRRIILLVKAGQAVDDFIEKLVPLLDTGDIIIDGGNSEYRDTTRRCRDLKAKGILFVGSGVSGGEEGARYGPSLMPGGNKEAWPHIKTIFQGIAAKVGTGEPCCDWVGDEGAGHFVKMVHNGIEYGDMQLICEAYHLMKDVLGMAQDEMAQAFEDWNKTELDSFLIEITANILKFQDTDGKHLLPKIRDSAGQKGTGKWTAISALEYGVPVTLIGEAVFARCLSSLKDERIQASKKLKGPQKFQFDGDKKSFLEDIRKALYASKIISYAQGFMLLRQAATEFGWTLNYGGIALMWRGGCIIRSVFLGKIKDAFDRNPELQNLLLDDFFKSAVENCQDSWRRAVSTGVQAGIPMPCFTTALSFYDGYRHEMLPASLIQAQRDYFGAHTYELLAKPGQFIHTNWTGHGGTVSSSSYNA

[5] = tested on: Aerobactin synthetase IucA (Klebsiella pneumoniae, hypervirulent); assay: IucA enzyme inhibition, biochemical, LOPAC library, absorbance readout (AID 1346212; call rule not given here;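 further: 100% = no compound wells and 0% = no enzyme wells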); conditions: IucA enzyme assay, absorbance (OD) readout; stronger effect = lower value; concentration not given here
[6] = growth inhibition of DIPG glioma cells, dose response, cell-based, SU-DIPG-XIII, MIPE4.0, CellTiter-Glo, qHTS (AID 1347061; cut-off not given, nearly all actives have AC50 up to about 37 µM;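 further: cells exposed to compound for 48 hours before readout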); conditions: SU-DIPG-XIII viability, CellTiter-Glo ATP luminescence
[7] = growth inhibition of DIPG glioma cells, dose response, cell-based, JHH-DIPG-1, MIPE4.0, CellTiter-Glo, qHTS (AID 1347062; cut-off not given, nearly all actives have AC50 up to about 27 µM); conditions: JHH-DIPG-1 viability, CellTiter-Glo ATP luminescence
[8] = growth inhibition of DIPG glioma cells, dose response, cell-based, SU-DIPG-IV, MIPE4.0, CellTiter-Glo, qHTS (AID 1347063; cut-off not given, nearly all actives have AC50 up to about 30 µM;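 further: compound exposure lasted 48 hours before the viability readout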); conditions: SU-DIPG-IV viability, CellTiter-Glo ATP luminescence
[9] = SU-DIPG-VI glioma cell viability, MIPE4.0 library, CellTiter-Glo luminescence, qHTS (AID 1347066; cut-off not given, nearly all actives have AC50 up to about 30 µM;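 further: cells exposed to compound for 48 hours before readout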); conditions: CellTiter-Glo ATP luminescence
[10] = sensitizers of A549 cells to miR-34 induction, primary screen, imaging, A549 dox-inducible miR-34, nuclei and caspase counts (AID 1347080); conditions: A549 miR-34 inducible, Hoechst nuclei count, 48 h
[11] = molecular target: NAD(+) hydrolase SARM1 (Homo sapiens) (UniProt Q6SZW1); assay: SARM1 TIR NADase inhibitors, cell lysate, NAD-Glo luminescence (AID 1508614;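 active means compound whose remaining NAD level is above about 45 nM, limit read from the data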); conditions: SAM-TIR HEK293T lysate NADase, at 1 µM, stronger effect = higher value
Sequence of NAD(+) hydrolase SARM1 (Homo sapiens) (Q6SZW1 whole entry, looked up, the tested form may be a part): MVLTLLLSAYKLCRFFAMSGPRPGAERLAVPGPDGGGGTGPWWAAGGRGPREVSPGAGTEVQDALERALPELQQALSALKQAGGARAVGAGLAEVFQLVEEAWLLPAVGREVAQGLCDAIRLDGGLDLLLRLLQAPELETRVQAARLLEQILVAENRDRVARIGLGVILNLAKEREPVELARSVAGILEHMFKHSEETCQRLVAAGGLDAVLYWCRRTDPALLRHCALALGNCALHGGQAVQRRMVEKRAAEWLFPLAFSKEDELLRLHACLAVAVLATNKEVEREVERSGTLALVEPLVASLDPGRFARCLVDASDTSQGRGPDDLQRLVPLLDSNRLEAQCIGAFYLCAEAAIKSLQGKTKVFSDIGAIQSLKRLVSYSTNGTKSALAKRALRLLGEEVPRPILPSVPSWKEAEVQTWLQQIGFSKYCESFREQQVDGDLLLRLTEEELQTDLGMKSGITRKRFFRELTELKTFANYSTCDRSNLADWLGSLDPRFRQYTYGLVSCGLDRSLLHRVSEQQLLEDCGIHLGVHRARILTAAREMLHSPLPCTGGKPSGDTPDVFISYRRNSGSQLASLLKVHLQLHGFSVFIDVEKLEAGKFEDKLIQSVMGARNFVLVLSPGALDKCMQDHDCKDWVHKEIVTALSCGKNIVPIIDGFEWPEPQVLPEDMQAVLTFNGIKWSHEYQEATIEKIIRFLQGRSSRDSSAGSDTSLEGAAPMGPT

[12] = molecular target: Mitogen-activated protein kinase 7 (Homo sapiens) (UniProt Q13164); assay: ERK5 transactivation activators in reporter cells, primary screen, cell-based, HTS (AID 1508626;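 active means luciferase signal above three times the same-plate solvent-only control wells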;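 further: luciferase driven by Gal4-ERK5 fusion binding five Gal4 sites before minimal TATA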); conditions: HeLa Gal4-ERK5 transactivation, 18 h, at 5 µM, stronger effect = higher value
Sequence of Mitogen-activated protein kinase 7 (Homo sapiens) (Q13164 whole entry, looked up, the tested form may be a part): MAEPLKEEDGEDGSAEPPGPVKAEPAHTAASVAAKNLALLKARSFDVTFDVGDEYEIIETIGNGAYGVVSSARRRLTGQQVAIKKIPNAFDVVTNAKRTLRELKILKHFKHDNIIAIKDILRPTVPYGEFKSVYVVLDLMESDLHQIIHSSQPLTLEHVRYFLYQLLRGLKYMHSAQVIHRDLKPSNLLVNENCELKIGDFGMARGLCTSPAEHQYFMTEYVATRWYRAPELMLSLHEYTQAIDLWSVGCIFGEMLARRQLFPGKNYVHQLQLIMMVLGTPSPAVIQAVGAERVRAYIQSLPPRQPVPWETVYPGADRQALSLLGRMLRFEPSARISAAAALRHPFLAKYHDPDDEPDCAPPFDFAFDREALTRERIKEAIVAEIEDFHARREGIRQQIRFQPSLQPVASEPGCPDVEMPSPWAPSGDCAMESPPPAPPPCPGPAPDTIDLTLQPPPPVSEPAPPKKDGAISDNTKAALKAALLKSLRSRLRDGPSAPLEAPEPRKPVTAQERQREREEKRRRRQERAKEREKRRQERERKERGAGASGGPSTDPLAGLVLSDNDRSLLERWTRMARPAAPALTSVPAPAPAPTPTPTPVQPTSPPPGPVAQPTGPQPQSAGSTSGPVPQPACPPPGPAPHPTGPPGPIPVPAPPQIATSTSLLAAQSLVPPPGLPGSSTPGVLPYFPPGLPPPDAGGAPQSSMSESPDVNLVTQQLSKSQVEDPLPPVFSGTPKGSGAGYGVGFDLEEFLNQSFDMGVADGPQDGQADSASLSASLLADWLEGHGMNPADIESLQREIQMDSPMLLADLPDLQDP

[13] = viability rescue of complex I mutant cybrids, primary screen, cell-based, galactose medium, ATP luminescence (AID 1645843;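 active means z-score of at least 1.8 in each of two replicates, scored against plate mean and spread of sample wells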;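 further: positive z means more ATP and so rescue of galactose-driven cybrid death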); conditions: complex I mutant cybrid cells, 72 h, stronger effect = higher value
[14] = survival rescue of mitochondrial mutant cells in low glucose, primary screen, MELAS cybrids, Rieske KO mouse fibroblasts, CellTiter-Glo (AID 1508586;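 active means mean z-score across replicates of 1.96 or higher in either the MELAS or the Rieske mutant cell line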;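 further: z relative to plate mean and SD of compound and empty wells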)
[15] = liver-stage malaria parasite growth inhibition, primary screen, cell-based, HepG2, luciferase luminescence, HepG2 viability (AID 624349; in the data active means parasite load remaining mostly below about 12%, no sharp cut-off; inactive means mostly above about 10%;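 further: 100% = mean of DMSO negative control wells on the same plate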); conditions: P. berghei liver stage in HepG2, luciferase luminescence, concentration not given here; parasite load remaining: stronger effect = lower value; viability: measured here: HepG2 viability without parasites
[16] = growth inhibition of DIPG glioma cells, dose response, cell-based, SU-DIPG-XVII, MIPE5.0, CellTiter-Glo, qHTS (AID 1347060; cut-off not given, nearly all actives have AC50 up to about 26 µM); conditions: SU-DIPG-XVII viability, CellTiter-Glo ATP luminescence
[17] = growth inhibition of DIPG glioma cells, dose response, cell-based, SU-DIPG-XIII, MIPE5.0, CellTiter-Glo, qHTS (AID 1347064; cut-off not given, nearly all actives have AC50 up to about 23 µM); conditions: SU-DIPG-XIII viability, CellTiter-Glo ATP luminescence
[18] = viability loss in pontine glioma line – cell-based, SU-DIPG-XXV, MIPE5.0, CellTiter-Glo, qHTS, dose response (AID 1347065; cut-off not given, nearly all actives have AC50 up to about 26 µM;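 further: cells exposed to compound for 48 hours before ATP readout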); conditions: CellTiter-Glo ATP luminescence
[19] = JHH-DIPG-1 glioma cell viability, MIPE5.0 library, CellTiter-Glo luminescence, qHTS (AID 1347067; cut-off not given, nearly all actives have AC50 up to about 26 µM;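 further: cells exposed to compound for 48 hours before readout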); conditions: JHH-DIPG-1 glioma viability, CellTiter-Glo ATP luminescence
[20] = SU-DIPG-XXV glioma cell viability, MIPE5.0 library, qHTS (AID 1347068; cut-off not given, nearly all actives have IC50 up to about 30 µM)
[21] = modifiers of HSF1 nuclear foci, imaging, Selleck Cancer Library (AID 1347162; in the data active means plate-normalised HSF1 focus index below about 0.46); conditions: human cells, at 10 µM; SSMD: measured here: HSF1 foci SSMD mean; cell count: measured here: cell number; plate-normalised HSF1 focus index: stronger effect = lower value
[22] = tested on: Aerobactin synthetase IucA (Klebsiella pneumoniae hvKP1); assay: Biochemical IucA enzyme inhibition primary screen of the Spectrum library (AID 1346200; call rule not given here;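 further: 100% = wells without compound and 0% = wells lacking enzyme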); conditions: malachite green pyrophosphate, A620, at 8 µM, stronger effect = lower value
[23] = phospholipid biosynthesis inhibitors in animal cells, primary screen, cell-based, LOPAC library, screen 4 (AID 1347384; call rule not given here); conditions: phospholipid biosynthesis inhibition screen, at 10 µM
[24] = measured here: relative caspase fold change +Dox/-Dox
[25] = measured here: total cells with miR-34 induction, stronger effect = lower value
[26] = measured here: total cells without miR-34 induction
[27] = MELAS cybrid survival, CellTiter-Glo 48 h, stronger effect = higher value
[28] = Rieske KO mouse fibroblast survival, CellTiter-Glo 72 h

C[N+](C)(C)CC(=O)O
period change [1]: -0.005 h (inactive)
inhibition [2]: -5% (inactive)
fluorescence ratio (interference) [3]: 0.9 (inactive)
inhibition [4]: 5.32% (inactive)
remaining activity [5]: 106% (inactive)
outcome [6]: inactive
outcome [7]: inactive
outcome [8]: inactive
outcome [9]: inactive
fold change ([10]; stronger effect = lower value): 1.03 (inactive)
fold change [10, 24]: 1.89
cell count [10, 25]: 9950
cell count [10, 26]: 9700
remaining NAD [11]: 10 nM (inactive)
luciferase signal [12]: 268 AU (inactive)
z-score [13]: 0.805 (inactive)

COc1ccc2c(c1)[C@]13CCCC[C@@H]1[C@H](C2)N(C)CC3
inhibition [4]: 2.05% (inactive)
fold change ([10]; stronger effect = lower value): 0.873 (inactive) and 0.843 (inactive) and 0.893 (inactive)
fold change [10, 24]: 2.02 and 0.727 and 1.27
cell count [10, 25]: 9020 and 10500 and 9760
cell count [10, 26]: 10300 and 12400 and 10900
z-score [14, 27]: 0.326 (inactive) and 0.234 (inactive)
z-score [14, 28]: 0.302 and -0.256
remaining NAD [11]: 10 nM (inactive)
luciferase signal [12]: 28 AU (inactive)
z-score [13]: -0.13 (inactive)

C[C@]12CCC(=O)C(O)=C1CC[C@@H]1[C@@H]2CC[C@]2(C)C(=O)CC[C@@H]12
parasite load remaining [15]: 20.3% (inactive)
viability [15]: 80.5%
inhibition [4]: -18.3% (inactive)
outcome [16]: inactive
outcome [6]: inactive
outcome [7]: inactive
outcome [8]: inactive
outcome [17]: inactive
outcome [18]: inactive
outcome [19]: inactive
outcome [20]: inactive
fold change ([10]; stronger effect = lower value): 0.801 (inactive)
fold change [10, 24]: 1.62
cell count [10, 25]: 8120
cell count [10, 26]: 10100
SSMD [21]: 1.39
cell count [21]: 6710
plate-normalised HSF1 focus index [21]: 1.07 (inactive)
z-score [14, 27]: 1.07 (inactive) and 0.415 (inactive)
z-score [14, 28]: -0.144 and -0.532
remaining NAD [11]: 10 nM (inactive)
luciferase signal [12]: 48 AU (inactive)
z-score [13]: 0.27 (inactive)

CCC(N)C(O)c1ccc(O)c(O)c1 (stereo unspecified)
parasite load remaining [15]: 130% (inactive) and 71.4% (inactive)
viability [15]: 87.2% and 104%
inhibition [4]: -10.4% (inactive)
activity remaining [22]: 121% (inactive)
fold change ([10]; stronger effect = lower value, cell number ratio, induced over uninduced): 0.787 (inactive)
fold change [10, 24]: 5.47
cell count [10, 25]: 7560
cell count [10, 26]: 9610
remaining NAD [11]: 10 nM (inactive)
luciferase signal [12]: 76 AU (inactive)

CC(C)=CCOc1c2occc2cc2ccc(=O)oc12
parasite load remaining [15]: 18.8% (inactive)
viability [15]: 92.7%
inhibition [2]: -2% (inactive)
fluorescence ratio (interference) [3]: 1 (inactive)
inhibition [4]: 4.77% (inactive)
activity remaining [22]: 108% (inactive)
fold change ([10]; stronger effect = lower value): 1.08 (inactive)
fold change [10, 24]: 1.1
cell count [10, 25]: 8640
cell count [10, 26]: 8010
outcome [23]: inactive
z-score [13]: 0.56 (inactive)
